Compound activity: PubChem BioAssay, several laboratories
HTR5A inv ctr = HTR5A inverse agonists in luminescence cell assay, primary screen, counter-screen for OPRM1-OPRD1 heterodimer inverse agonist project, full-deck HTS. 340,000 compounds, 0.083% hits. AID 504634, 2011. 5-hydroxytryptamine receptor 5A (Homo sapiens), P47898. HTR5A cell line, inverse agonism. inhibition, % at 9.3 µM; in the data active = inhibition mostly above about 23%, no sharp cut-off; inactive = mostly below about 18%;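 also: 0% = cells with DMSO and 100% = no-cell wells with DMSO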
OPRM1-OPRD1 ag = agonists of OPRM1-OPRD1 heterodimerization, primary screen, cell-based, luminescence; Mu-type opioid receptor (Homo sapiens) + Delta-type opioid receptor (Homo sapiens), …; cells; activation, % at 9.3 µM; 340,000 compounds, 0.3% hits; AID 504326, 2011; in the data active = activation above about 18%;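 also: 0% = vehicle-treated cells and 100% = reference agonist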
Target sequence (P35372 whole entry, looked up): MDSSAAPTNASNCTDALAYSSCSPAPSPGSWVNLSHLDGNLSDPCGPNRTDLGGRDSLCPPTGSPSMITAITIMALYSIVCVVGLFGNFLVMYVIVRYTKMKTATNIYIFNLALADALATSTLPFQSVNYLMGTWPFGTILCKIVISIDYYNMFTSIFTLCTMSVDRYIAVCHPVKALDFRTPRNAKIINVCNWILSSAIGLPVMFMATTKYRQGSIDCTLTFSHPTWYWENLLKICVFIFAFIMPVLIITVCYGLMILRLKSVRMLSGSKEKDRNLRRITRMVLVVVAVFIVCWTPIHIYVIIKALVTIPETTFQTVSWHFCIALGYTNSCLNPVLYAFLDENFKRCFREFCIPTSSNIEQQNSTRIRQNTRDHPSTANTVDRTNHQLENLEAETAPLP
Target sequence (P41143 whole entry, looked up): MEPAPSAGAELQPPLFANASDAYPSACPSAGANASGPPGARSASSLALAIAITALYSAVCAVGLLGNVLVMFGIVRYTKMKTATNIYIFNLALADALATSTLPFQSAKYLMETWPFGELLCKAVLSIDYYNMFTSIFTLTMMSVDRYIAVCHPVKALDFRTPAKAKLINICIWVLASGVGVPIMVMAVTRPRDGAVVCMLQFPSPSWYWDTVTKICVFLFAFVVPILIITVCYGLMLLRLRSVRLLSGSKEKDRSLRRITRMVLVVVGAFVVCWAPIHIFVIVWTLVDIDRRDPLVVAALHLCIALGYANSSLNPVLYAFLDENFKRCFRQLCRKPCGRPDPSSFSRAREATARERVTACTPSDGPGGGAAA
V-ATPase pHluor = regulators of yeast V-ATPase proton pumping, primary screen, pHLuorin cytosolic pH fluorescence. S. cerevisiae. response, % at 10 µM. AID 504577, 2011. 350,000 compounds, 0.37% hits; in the data active = response mostly above about 7.3%, no sharp cut-off; inactive = mostly below about 5.4%; also: actives read high
MIN6 prolif = inducers of MIN6 beta-cell proliferation, primary screen, ATP luminescence, uHTS; proliferation, % at 10 µM; 330,000 compounds, 0.29% hits; MIN6 cells proliferation, ATPlite luminescence, 48 h; cells starved in 0.2% serum; 100% = growth in 10% serum; AID 2380, 2010;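 active = compounds whose signal lies at least 3.5 SD above the mean of all wells on their plate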;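 also: 0% = DMSO-treated cells in low-serum medium and 100% = 10% serum control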
HTR5A ag = HTR5A agonists in luminescence cell assay, primary screen, counter-screen for OPRM1-OPRD1 heterodimer agonist project, full-deck HTS; AID 504692, 2011; 340,000 compounds, 0.61% hits; activation, % at 9.3 µM; cell-based; 5-hydroxytryptamine receptor 5A (Homo sapiens), P47898; in the data active = activation mostly above about 9.5%, no sharp cut-off; inactive = mostly below about 7.6%;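 also: 0% = cells with vehicle only and 100% = reference agonist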
MOR-DOR inv ag = inverse agonists of MOR-DOR heterodimerization, primary screen, cell-based, luminescence. Mu-type opioid receptor (Homo sapiens) + Delta-type opioid receptor (Homo sapiens), …. cell-based MOR-DOR heterodimer luminescence, inverse agonism. inhibition, % at 9.3 µM. 340,000 compounds, 0.21% hits. AID 504357, 2011; in the data active = inhibition above about 22%, passing the limit was not always enough;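 also: 0% = cells with DMSO and 100% = wells without cells with DMSO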
V-ATPase pH SP = yeast V-ATPase proton pumping modulators, confirmation, S. cerevisiae, pH-sensitive GFP, second cherry-pick. response, % at 10 µM. S. cerevisiae pHLuorin cytosolic pH, V-ATPase proton transport. shares compounds with V-ATPase pHluor. 980 compounds, 2% hits; in the data active = response above about 24%;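 also: plate controls were vehicle wells for no effect and positive control wells for full effect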
* hit, by the source's call. Rows were chosen to be rich in hits. Some 1.7% of all compounds tested hit in one or more screens of this group.

What do the screens show for `COc1ccc(CCNC(=S)N2CCN(S(=O)(=O)c3ccccc3F)CC2)cc1`?
HTR5A inv ctr: 10; OPRM1-OPRD1 ag: 2; V-ATPase pHluor: 2; MIN6 prolif: -1; HTR5A ag: 1; MOR-DOR inv ag: -9

Results for COc1ccc(OC)c(NC(=O)c2ccc(OC3CSC3)cc2)c1 ?
HTR5A inv ctr: -2; OPRM1-OPRD1 ag: -2; V-ATPase pHluor: 13*; MIN6 prolif: -5; HTR5A ag: 1; MOR-DOR inv ag: 8; V-ATPase pH SP: -2

How did CN1CCN(C(=S)NC(=O)c2ccco2)CC1 do in these assays?
HTR5A inv ctr: 2; OPRM1-OPRD1 ag: -1; V-ATPase pHluor: 11*; MIN6 prolif: -2; HTR5A ag: -2; MOR-DOR inv ag: 6; V-ATPase pH SP: 0

How did O=C1NCCN/C1=C\C(=O)c1ccc(F)cc1 do in these assays?
HTR5A inv ctr: 10; OPRM1-OPRD1 ag: -1; V-ATPase pHluor: -2; MIN6 prolif: -1; HTR5A ag: -4; MOR-DOR inv ag: 5; V-ATPase pH SP: 3

What do the screens show for `O=C(O)CSc1nnc(-c2ccccc2)o1`?
HTR5A inv ctr: -17; OPRM1-OPRD1 ag: -1; V-ATPase pHluor: 1; MIN6 prolif: -3; HTR5A ag: -10; MOR-DOR inv ag: 7; V-ATPase pH SP: -1

What do the screens show for `CC(=O)Oc1ccc(C2=Cc3ccc(OC(C)=O)cc3OC2C)cc1` (stereo not drawn)?
HTR5A inv ctr: -7; OPRM1-OPRD1 ag: -1; V-ATPase pHluor: 0; HTR5A ag: 2; MOR-DOR inv ag: 5

What do the screens show for `C/C(CC(=O)Nc1ccc(C)c(Cl)c1)=N\NC(=O)c1ccco1`?
HTR5A inv ctr: -6; OPRM1-OPRD1 ag: -2; V-ATPase pHluor: 2; MIN6 prolif: -3; HTR5A ag: -1; MOR-DOR inv ag: 9

Results for CCC(CO)NC1=CC(=O)CCC1 (stereo not drawn) ?
HTR5A inv ctr: 7; OPRM1-OPRD1 ag: 0; V-ATPase pHluor: 0; MIN6 prolif: 1; HTR5A ag: 2; MOR-DOR inv ag: 2

How did Cc1ccc(C(=O)CC2(O)C(=O)N(C)c3ccc(Br)cc32)c(C)c1 (stereo not drawn) do in these assays?
HTR5A inv ctr: 8; OPRM1-OPRD1 ag: -1; V-ATPase pHluor: 0; MIN6 prolif: 0; HTR5A ag: -3; MOR-DOR inv ag: 6

How did CN(C)CCNC(=O)c1cccc(S(=O)(=O)Nc2ccc(F)cc2)c1 do in these assays?
HTR5A inv ctr: -14; OPRM1-OPRD1 ag: 0; V-ATPase pHluor: 6.2*; MIN6 prolif: -2; HTR5A ag: 5; MOR-DOR inv ag: 0; V-ATPase pH SP: 1

How did CSc1ccc(CCNC(=O)CCc2nnc3ccc(N4CCC5(CC4)OCCO5)nn23)cc1 do in these assays?
HTR5A inv ctr: -4; OPRM1-OPRD1 ag: 1; V-ATPase pHluor: 1; MIN6 prolif: 0; HTR5A ag: 3; MOR-DOR inv ag: -4

How did CCOC(=O)C1Oc2ccccc2C(c2cccc3ccccc23)=C1C(=O)OC (stereo not drawn) do in these assays?
HTR5A inv ctr: 9; OPRM1-OPRD1 ag: 0; V-ATPase pHluor: 0; HTR5A ag: -2; MOR-DOR inv ag: 1

Results for O=C(Cc1ccc([N+](=O)[O-])cc1)Nc1cccc(C(F)(F)F)c1 ?
HTR5A inv ctr: -11; OPRM1-OPRD1 ag: 5; V-ATPase pHluor: 12*; MIN6 prolif: -2; HTR5A ag: -3; MOR-DOR inv ag: -32; V-ATPase pH SP: -2

Results for C=C1C(=O)O[C@@]23[C@H]1CC[C@@H](C)[C@@H]2CC[C@@]1(C)O[C@@H]31 ?
HTR5A inv ctr: -9; OPRM1-OPRD1 ag: 1; V-ATPase pHluor: 23*; MIN6 prolif: 4; HTR5A ag: 3; MOR-DOR inv ag: -6; V-ATPase pH SP: 0

How did O=C(Cc1c(Cl)cccc1Cl)OCC(=O)N1CCc2ccccc2C1 do in these assays?
HTR5A inv ctr: 5; OPRM1-OPRD1 ag: -1; V-ATPase pHluor: 1; MIN6 prolif: 0; HTR5A ag: 7; MOR-DOR inv ag: 4

What do the screens show for `O=C(COC(=O)c1cc(S(=O)(=O)N2CCOCC2)c(Cl)cc1Cl)c1ccc[nH]1`?
HTR5A inv ctr: -11; OPRM1-OPRD1 ag: 1; V-ATPase pHluor: -1; MIN6 prolif: -8; HTR5A ag: 5; MOR-DOR inv ag: -4

What do the screens show for `COc1ccc(OCCC(=O)OCC(=O)NCCc2ccccc2)cc1`?
HTR5A inv ctr: 2; OPRM1-OPRD1 ag: 0; V-ATPase pHluor: 7.6*; MIN6 prolif: 1; HTR5A ag: -1; MOR-DOR inv ag: 0; V-ATPase pH SP: 0

Results for COc1ccc(CNC(=O)CN(C)S(=O)(=O)c2ccc3c(c2)OCCO3)cc1OC ?
HTR5A inv ctr: 8; OPRM1-OPRD1 ag: -2; V-ATPase pHluor: -2; MIN6 prolif: -4; HTR5A ag: -3; MOR-DOR inv ag: 7

How did O=C(Nc1cccc(S(=O)(=O)C(F)F)c1)c1ccc(S(=O)(=O)N2CCCCC2)cc1 do in these assays?
HTR5A inv ctr: 0; OPRM1-OPRD1 ag: -1; V-ATPase pHluor: 4; MIN6 prolif: -1; HTR5A ag: 0; MOR-DOR inv ag: 4

Results for O=C(NCCS(=O)(=O)NC1CCCCC1)c1ccc2c(c1)OCO2 ?
HTR5A inv ctr: 13; OPRM1-OPRD1 ag: -1; V-ATPase pHluor: 7.1*; MIN6 prolif: 0; HTR5A ag: -4; MOR-DOR inv ag: 4; V-ATPase pH SP: -2

Results for CCC(C(=O)NC1CC(C)(C)NC(C)(C)C1)c1ccccc1 (stereo not drawn) ?
HTR5A inv ctr: 2; OPRM1-OPRD1 ag: -1; V-ATPase pHluor: -6; MIN6 prolif: -1; HTR5A ag: -1; MOR-DOR inv ag: 7

What do the screens show for `C#CCNC(=O)C1=C[C@H](C(C)(C)C)C[C@H](OCCCCO)O1`?
HTR5A inv ctr: -13; OPRM1-OPRD1 ag: 1; V-ATPase pHluor: 16*; MIN6 prolif: 2; HTR5A ag: 5; MOR-DOR inv ag: -5; V-ATPase pH SP: 2

How did COCCn1c(SCC(=O)NNC(=O)c2ccccc2)nc2ccccc2c1=O do in these assays?
HTR5A inv ctr: 12; OPRM1-OPRD1 ag: -2; V-ATPase pHluor: 11*; MIN6 prolif: -5; HTR5A ag: -5; MOR-DOR inv ag: 9; V-ATPase pH SP: -2

Results for COCCCNC(=O)C(Cc1ccccc1)NS(=O)(=O)c1ccc2c(c1)c(=O)n(C)c(=O)n2C (stereo not drawn) ?
HTR5A inv ctr: 4; OPRM1-OPRD1 ag: 0; V-ATPase pHluor: 16*; MIN6 prolif: 3; HTR5A ag: 3; MOR-DOR inv ag: 2; V-ATPase pH SP: -2
